Data taken from ChEMBL document CHEMBL4513146, “CO-ADD screening of Karazin Kharkiv National University (Ukraine) compounds”.
Entries with a potency or affinity are not part of this list.

These molecules were tested on Cryptococcus neoformans. Settings: Concentration 32 ug.mL-1; ASSAY_TEST Inhibition of Fungal Growth; detection method Resazurin; Absorption (OD600-OD570); plate type 384well; NBS; CORNING #3640.
`Cc1cccc(Oc2nc3ccccc3n3c(=O)n(CC(=O)Nc4ccc5c(c4)OCCO5)nc23)c1C` showed an Inhibition of -31.77%. For `CCc1nnc2c(=O)n(CC(=O)Nc3ccc(C#N)cc3)c3ccccc3n12`, the Inhibition was -24.76%. For `CCOC(=O)c1cccc(NC(=O)CSc2nc3ccccc3n3c(C(C)C)nnc23)c1`, the Inhibition was -15.16%. `C=Cc1ccc(CSc2nnc3c(=O)n(-c4cccc(OC)c4)ccn23)cc1` was tested, and the Inhibition was -2.41%. `CCc1nnc2c(=O)n(CC(=O)Nc3ccc(Br)cc3F)c3ccccc3n12` gave an Inhibition of -13.86%. In the case of `O=C(Cn1nc2c(Sc3ccccc3)nccn2c1=O)Nc1ccc2c(c1)OCCO2`, the Inhibition is reported as -3.83%. With `COC(=O)c1ccc(NC(=O)Cn2nc3ccc(Sc4ccc(C)cc4)nn3c2=O)cc1` the Inhibition was -10.13%. `COc1ccc(NC(=O)Cn2nc3ccc(SC(C)(C)C)nn3c2=O)cc1OC` gave an Inhibition of -14.12%. `Cc1ccc(CN(c2cccc(F)c2)S(=O)(=O)c2ccc3nnc(C)n3c2)cc1` gave an Inhibition of -8.87%. `CCc1nnc2ccc(S(=O)(=O)N(Cc3cccc(OC)c3)c3ccc(F)cc3)cn12` was tested, and the Inhibition was -8.65%. For `Cc1ccc(-c2cc3c4nn(CC(=O)NCc5ccccc5Cl)c(=O)n4ccn3n2)cc1C`, the Inhibition was -5.01%. `CCc1ccc(NC(=O)CSc2nnc3c(=O)n(-c4ccccc4)ccn23)cc1` gave an Inhibition of -14.31%. `Cc1cc(NC(=O)Cn2nc3ccc(SC(C)(C)C)nn3c2=O)ccc1Br` gave an Inhibition of -21.27%. `COc1ccc(CNC(=O)Cn2nc3c(SC4CCCCC4)nccn3c2=O)cc1` was tested, and the Inhibition was -15.36%. `Cc1ccc(-c2ccc3nnc(CCC(=O)NCc4ccc(C(C)C)cc4)n3n2)cc1C` showed an Inhibition of -18.09%. `O=c1c2nnc(SCc3ccc(Cl)cc3)n2ccn1-c1ccc(F)c(F)c1` was tested, and the Inhibition was -5.11%. With `COc1cc(OC)c(NC(=O)Cn2nc3ccc(Sc4cccc(F)c4)nn3c2=O)cc1Cl` the Inhibition was -5.99%. `CCc1ccccc1Sc1nccn2c(=O)n(CC(=O)N3CCN(c4ccccc4)CC3)nc12` gave an Inhibition of -19.52%. With `CCOc1ccc(NC(=O)Cn2nc3c(Oc4cccc(OC)c4)nccn3c2=O)cc1` the Inhibition was -8.08%. Molecule `CCc1ccccc1Sc1nccn2c(=O)n(CC(=O)NCc3cccs3)nc12` has an Inhibition of -9.94%. `Cc1ccc(Sc2nccn3c(=O)n(CC(=O)Nc4ccc(C)cc4Br)nc23)c(C)c1` gave an Inhibition of -20.37%. In the case of `Cc1ccc(Cl)cc1NC(=O)CSc1nnc2c(=O)n(-c3ccccc3)ccn12`, the Inhibition is reported as -17.19%. With `O=C(Cn1nc2nc(Nc3ccc(F)cc3)ccn2c1=O)N1CCCC1` the Inhibition was -8.71%. Molecule `Cc1ccc(-n2ccn3c(SCC(N)=O)nnc3c2=O)cc1C` has an Inhibition of -10.4%. In the case of `CC(C)c1nnc2c(SCC(=O)Nc3cccc(Cl)c3)nc3ccccc3n12`, the Inhibition is reported as -14.08%. Work on `Cc1ccc(-c2ccc3nnc(CCC(=O)NCc4cccc(Br)c4)n3n2)cc1C` yielded an Inhibition of -4.39%. `O=c1c2sccc2n2c(SCc3cccc(C(F)(F)F)c3)nnc2n1Cc1ccc(F)cc1` gave an Inhibition of -25.66%. In the case of `Cc1ccc(-c2ccc3nn(CC(=O)Nc4ccc(Br)cc4)c(=O)n3n2)cc1C`, the Inhibition is reported as -18.48%. `CCOc1ccc(-n2ccn3c(SC(C)C(=O)Nc4cc(OC)cc(OC)c4)nnc3c2=O)cc1` (centres undefined) gave an Inhibition of -3.58%. For `COc1cccc(-n2ccn3c(SCC(=O)Nc4ccc5c(c4)OCCO5)nnc3c2=O)c1`, the Inhibition was -26.1%. For `Cc1ccc(NC(=O)Cn2c(=O)c3nnc(C(C)C)n3c3ccccc32)cc1`, the Inhibition was -10.22%. With `CCCCOc1ccc(-c2cc3c4nnc(SCC(=O)Nc5ccc(CC)cc5)n4ccn3n2)cc1` the Inhibition was -11.7%. `CCCCn1c(=O)c2sccc2n2c(=O)n(CC(=O)c3ccc(C)cc3C)nc12` gave an Inhibition of -20%. `Cc1cccc(N(Cc2cccc(Cl)c2)S(=O)(=O)c2cccn3c(C)nnc23)c1` gave an Inhibition of -4.93%. `COc1ccccc1N1CCN(C(=O)CSc2nnc3c(=O)n(-c4ccc(F)cc4)ccn23)CC1` gave an Inhibition of -8.01%. Work on `O=C(Cn1nc2ccc(C(=O)NCc3ccccc3)cn2c1=O)Nc1ccc(Br)cc1` yielded an Inhibition of -19.25%. Molecule `Cc1ccc(F)cc1NC(=O)CSc1nc2ccccc2n2c(C)nnc12` has an Inhibition of -19.09%. In the case of `Cc1ccc(NC(=O)c2ccc3nnc(SCC(=O)Nc4ccc(Br)cc4)n3c2)cc1`, the Inhibition is reported as -17.05%. `CCc1ccc(N(Cc2ccccc2Cl)S(=O)(=O)c2cccn3c(C)nnc23)cc1` was tested, and the Inhibition was -4.25%.
